The target in experiment [1] is Glucocorticoid receptor (Homo sapiens) (UniProt P04150). As to the kind of experiment: GR-EFC Redistribution (AID 451; calls by dose curve; also: potency is read from the fitted curve at half-maximal effect). Conditions: CHO-K1 GR-EFC translocation, beta-gal luminescence, 2 h. The procedure, abridged: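 CHO-K1 cells stably expressing nuclear-localized β-gal enzyme acceptor and GR fused C-terminally to the enzyme donor fragment; ligand-driven nuclear translocation restores β-gal by complementation. Compounds titrated up to 46 uM final, 2 h at 37 °C; luminescence read.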

In experiment [2] the target is Mitogen-activated protein kinase 10 (Mus musculus) (UniProt Q61831). As to the kind of experiment: JNK3 AlphaScreen Assay (AID 530; active = well fitted curve in either direction with a large enough effect, not every such curve was filed as active;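 also: kinase came from lysate of stimulated human HepG2 cells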; also: potency is read from the fitted curve at half-maximal effect;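 as to activity change, negative = inhibition: signal reports phosphorylation of biotinylated GST-cJun 1-79 at Ser73 with 10 µM ATP; % is scaled to controls: 0 for no effect and ±100 for the full control effect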). Conditions: JNK3 lysate, c-Jun phosphorylation; series mostly up to 25.6 µM. In a few lines:
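Biotinylated GST-cJun(1-79) served as substrate for JNK3 in HepG2 lysates stimulated with IL-1beta and TNF-alpha. ATP was 10 uM final, pH 7.6. Ser73 phosphorylation was quantified by AlphaScreen (680 nm excitation).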
A general note: In Alpha technology, singlet oxygen from a donor bead excites a nearby acceptor bead.

Experiment [3] addresses 3',5'-cyclic-AMP phosphodiesterase 4B (Homo sapiens) (UniProt Q07343). As to the kind of experiment: qHTS Assay for Inhibitors of PDE-IV (AID 607; active = well fitted activation curve with a large enough effect in the main read-out, with a control signal flat, not every such curve was filed as active; also: % of control where 0% means no effect). The conditions noted are these: HEK293 ACTOne CNG channel cells, membrane potential fluorescence; series mostly up to 22.9 µM. In a few lines: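 HEK293 ACTOne cells with CNG channel (1000/well), endogenous PDE4; membrane potential dye, compounds up to 22.9 uM final. Fluorescence Ex 535/Em 590; RO 20-1724 (100 uM final) as reference.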
On the technique in general: Quantitative high-throughput screening tests each substance at several concentrations.

Experiment [4] in a line: qHTS Assay for Lipid Storage Modulators (AID 1519; calls by dose curve; as to activity change, negative = inhibition: % is scaled to controls: 0 for no effect and ±100 for the full control effect). The conditions noted are these: Drosophila S3 cells, BODIPY lipid droplet/cell ratio, laser cytometry, cells loaded with oleic acid. In a few lines: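 Cells seeded at 5,000 per well were treated with compounds over a concentration series and loaded with oleic acid (400 uM, as added). Lipid droplet fluorescence (488 nm excitation, 500-530 nm channel) was read by laser-scanning cytometry and normalized to 20 uM Triacsin C.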

For experiment [5], the target named is Ubiquitin carboxyl-terminal hydrolase 1 (Homo sapiens) (UniProt O94782). As to the kind of experiment: Inhibitors of USP1/UAF1: Pilot qHTS (AID 504865).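 Also: rhodamine fluorescence freed from ubiquitin-rhodamine substrate followed over time; top concentration of the series differs between compounds; % is scaled to controls: 0 for no effect and ±100 for the full control effect; nearly all actives have a fitted effect of over 35% in size.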 The conditions noted are these: purified USP1/UAF1, Ub-rhodamine cleavage fluorescence; series mostly up to 114 µM. In a few lines:
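USP1/UAF1 complex at 1 nM preincubated 15 min at room temperature with compound, then Ub-Rho substrate added at 150 nM final. Fluorescence (480/540 nm) read kinetically in 50 mM HEPES pH 7.8, 0.5 mM EDTA, 1 mM TCEP, 0.1 mg/ml BSA, 0.01% Tween-20.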

The target of experiment [6] is ATP-dependent 6-phosphofructokinase (Trypanosoma brucei brucei) (UniProt O15648). As to the kind of experiment: qHTS Assay to Find Inhibitors of T. brucei phosphofructokinase: hit validation (AID 492961).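 Also: luminescence reports ADP formed as PFK phosphorylates fructose-6-phosphate with ATP; % is scaled to controls: 0 for no effect and ±100 for the full control effect.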 The conditions noted are these: T. brucei PFK, ADP-Glo luminescence; series mostly up to 24.3 µM. In a few lines: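 Reaction: 0.1 M triethanolamine pH 8.0, 5 mM MgCl2, F6P 0.5 mM, ATP 0.1 mM, PFK 1.25 nM, 45 min RT. Read-out: ADP-Glo luminescence. Analysis: concentration-response fits, classed by r2 and efficacy.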

The target of experiment [7] is Luciferin 4-monooxygenase (Photinus pyralis) (UniProt P08659). As to the kind of experiment: Biochemical firefly luciferase enzyme assay for NPC (AID 624030).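 Also: purified P. pyralis luciferase at 10 nM with luciferin and ATP substrate; 0% = DMSO and -100% = full luciferase inhibition by PTC124 control; nearly all actives have a fitted effect of over 70% in size.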 Conditions: purified P. pyralis luciferase, luminescence, 5 min; series mostly up to 24.9 µM. In a few lines: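 Counter-screen for direct inhibition of the luciferase enzyme by approved-drug library compounds, run at 10 nM enzyme in 50 mM Tris acetate (final). Luminescence was read within 5 min of enzyme-buffer addition and normalized to PTC124 versus DMSO (0%).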

Experiment [8] can be described thus: qHTS profiling for inhibitors of Plasmodium falciparum proliferation (AID 504749). Also: potency is read from the fitted curve at half-maximal effect.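 As to activity, negative = inhibition: 0% = DMSO vehicle and full inhibition = artemisinin control.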 As to all read-outs here: nearly all actives have a fitted effect of over 60% in size. Conditions: P. falciparum in erythrocytes, SYBR Green DNA, 72 h; for activity, negative = inhibition: at 28.7 µM (top of the series). In a few lines: (§1)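 Fluorescence of SYBR Green-bound parasite DNA, read at 485/535 nm, served as the growth measure. Infected erythrocytes were cultured with compound 72 h; artemisinin (0.29 uM) and DMSO wells defined the normalization range.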

In the next experiment the test system is AS120. The description is as above. The conditions noted are these: P. falciparum in erythrocytes, SYBR Green DNA, 72 h; series mostly up to 12.8 µM. In a few lines: as §1
A further experiment concerns C2A. Described as above. The conditions noted are these: P. falciparum in erythrocytes, SYBR Green DNA, 72 h; series mostly up to 12.8 µM. The procedure, abridged:
as §1

A further experiment concerns CP191. The description is as above. The conditions noted are these: P. falciparum in erythrocytes, SYBR Green DNA, 72 h; series mostly up to 12.8 µM. In a few lines:
as §1

A further experiment relates to CP217. Described as above. The conditions noted are these: P. falciparum in erythrocytes, SYBR Green DNA, 72 h; series mostly up to 12.8 µM. The procedure, abridged:
as §1

Another experiment concerns CP305. Described as above. Conditions: P. falciparum in erythrocytes, SYBR Green DNA, 72 h; series mostly up to 12.8 µM. In a few lines:
as §1

Another experiment deals with CP329. The description is as above. The conditions noted are these: P. falciparum in erythrocytes, SYBR Green DNA, 72 h; series mostly up to 12.8 µM. The procedure, abridged:
as §1

A further experiment has as its system ECU. The experiment is described as above. The conditions noted are these: P. falciparum in erythrocytes, SYBR Green DNA, 72 h; series mostly up to 12.8 µM. The procedure, abridged:
as §1

A further experiment concerns N140. The description is as above. Conditions: P. falciparum in erythrocytes, SYBR Green DNA, 72 h; series mostly up to 12.8 µM. In a few lines: as §1
For a further experiment, the system named is PC15. The experiment is described as above. Conditions: P. falciparum in erythrocytes, SYBR Green DNA, 72 h; series mostly up to 12.8 µM. The procedure, abridged:
as §1

The next experiment concerns PC49. Described as above. The conditions noted are these: P. falciparum in erythrocytes, SYBR Green DNA, 72 h; series mostly up to 12.8 µM. The procedure, abridged: as §1
The next experiment concerns TAB165. The description is as above. The conditions noted are these: P. falciparum in erythrocytes, SYBR Green DNA, 72 h; series mostly up to 12.8 µM. In a few lines:
as §1

A further experiment deals with FAB9. Described as above. Conditions: P. falciparum in erythrocytes, SYBR Green DNA, 72 h; series mostly up to 12.8 µM. In a few lines:
as §1

The mark [9] stands for this setting: measured here: cell count channel max response.
Where [10] appears, read: measured here: lipid channel max response.

Data on 7 molecules can be found in PubChem BioAssay (NCATS).

Records with an inconclusive call do not appear. Active and inactive are the calls of the source. Unless noted, calls follow the shape of the dose curve; as a rule, active = well fitted curve in the direction sought with a large enough effect; inconclusive = small, poorly fitted or top-dose-only effect, or another doubt; inactive = no such curve, though single readings can be large; an effect the other way counts as inactive or inconclusive.

Sequence of 3',5'-cyclic-AMP phosphodiesterase 4B (Homo sapiens) (Q07343 whole entry, looked up): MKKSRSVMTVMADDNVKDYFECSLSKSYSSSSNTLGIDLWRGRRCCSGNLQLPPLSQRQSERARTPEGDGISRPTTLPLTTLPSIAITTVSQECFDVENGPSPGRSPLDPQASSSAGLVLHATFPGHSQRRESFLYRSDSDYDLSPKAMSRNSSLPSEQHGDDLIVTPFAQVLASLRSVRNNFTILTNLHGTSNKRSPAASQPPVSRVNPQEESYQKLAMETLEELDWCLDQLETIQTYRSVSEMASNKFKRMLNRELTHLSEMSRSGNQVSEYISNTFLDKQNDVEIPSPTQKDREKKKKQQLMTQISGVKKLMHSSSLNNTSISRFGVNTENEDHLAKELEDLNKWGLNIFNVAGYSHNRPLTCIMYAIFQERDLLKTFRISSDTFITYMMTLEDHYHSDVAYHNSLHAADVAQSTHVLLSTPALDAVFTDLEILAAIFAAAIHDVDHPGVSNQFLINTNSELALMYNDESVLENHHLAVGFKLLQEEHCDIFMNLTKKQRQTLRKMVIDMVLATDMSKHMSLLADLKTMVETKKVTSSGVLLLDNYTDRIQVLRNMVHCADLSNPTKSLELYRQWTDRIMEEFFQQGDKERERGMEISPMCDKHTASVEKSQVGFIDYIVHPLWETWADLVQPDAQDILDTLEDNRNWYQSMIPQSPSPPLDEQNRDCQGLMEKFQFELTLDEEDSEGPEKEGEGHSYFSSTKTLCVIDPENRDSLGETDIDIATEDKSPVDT
Sequence of ATP-dependent 6-phosphofructokinase (Trypanosoma brucei brucei) (O15648 whole entry, looked up): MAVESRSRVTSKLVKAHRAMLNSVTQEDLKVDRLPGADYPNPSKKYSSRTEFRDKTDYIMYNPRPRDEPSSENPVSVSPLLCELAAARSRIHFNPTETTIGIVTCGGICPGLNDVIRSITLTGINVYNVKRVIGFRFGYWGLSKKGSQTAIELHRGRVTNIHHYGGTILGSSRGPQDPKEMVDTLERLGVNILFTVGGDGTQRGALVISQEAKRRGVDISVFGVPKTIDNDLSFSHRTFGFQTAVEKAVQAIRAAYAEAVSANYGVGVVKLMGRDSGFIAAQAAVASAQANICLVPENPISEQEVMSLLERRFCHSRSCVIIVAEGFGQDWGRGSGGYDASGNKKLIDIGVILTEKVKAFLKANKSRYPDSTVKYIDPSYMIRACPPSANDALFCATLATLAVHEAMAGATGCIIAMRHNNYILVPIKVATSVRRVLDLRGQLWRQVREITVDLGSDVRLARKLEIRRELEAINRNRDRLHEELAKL
Sequence of Luciferin 4-monooxygenase (Photinus pyralis) (P08659 whole entry, looked up): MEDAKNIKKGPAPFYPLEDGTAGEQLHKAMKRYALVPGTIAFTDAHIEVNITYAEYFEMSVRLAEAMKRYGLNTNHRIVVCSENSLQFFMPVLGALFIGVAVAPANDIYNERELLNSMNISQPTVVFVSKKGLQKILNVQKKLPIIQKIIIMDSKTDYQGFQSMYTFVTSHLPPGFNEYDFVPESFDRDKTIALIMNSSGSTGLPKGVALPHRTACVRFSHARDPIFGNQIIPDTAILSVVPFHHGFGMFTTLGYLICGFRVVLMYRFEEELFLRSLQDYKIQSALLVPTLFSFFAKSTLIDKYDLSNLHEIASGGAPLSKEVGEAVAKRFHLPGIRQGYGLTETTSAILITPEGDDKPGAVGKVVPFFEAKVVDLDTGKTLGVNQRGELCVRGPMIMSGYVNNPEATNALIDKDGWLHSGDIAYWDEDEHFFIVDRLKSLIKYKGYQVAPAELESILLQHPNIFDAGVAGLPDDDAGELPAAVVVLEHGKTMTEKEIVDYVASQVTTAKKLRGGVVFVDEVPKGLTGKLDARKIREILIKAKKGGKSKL
Sequence of Glucocorticoid receptor (Homo sapiens) (P04150 whole entry, looked up, the tested form may be a part): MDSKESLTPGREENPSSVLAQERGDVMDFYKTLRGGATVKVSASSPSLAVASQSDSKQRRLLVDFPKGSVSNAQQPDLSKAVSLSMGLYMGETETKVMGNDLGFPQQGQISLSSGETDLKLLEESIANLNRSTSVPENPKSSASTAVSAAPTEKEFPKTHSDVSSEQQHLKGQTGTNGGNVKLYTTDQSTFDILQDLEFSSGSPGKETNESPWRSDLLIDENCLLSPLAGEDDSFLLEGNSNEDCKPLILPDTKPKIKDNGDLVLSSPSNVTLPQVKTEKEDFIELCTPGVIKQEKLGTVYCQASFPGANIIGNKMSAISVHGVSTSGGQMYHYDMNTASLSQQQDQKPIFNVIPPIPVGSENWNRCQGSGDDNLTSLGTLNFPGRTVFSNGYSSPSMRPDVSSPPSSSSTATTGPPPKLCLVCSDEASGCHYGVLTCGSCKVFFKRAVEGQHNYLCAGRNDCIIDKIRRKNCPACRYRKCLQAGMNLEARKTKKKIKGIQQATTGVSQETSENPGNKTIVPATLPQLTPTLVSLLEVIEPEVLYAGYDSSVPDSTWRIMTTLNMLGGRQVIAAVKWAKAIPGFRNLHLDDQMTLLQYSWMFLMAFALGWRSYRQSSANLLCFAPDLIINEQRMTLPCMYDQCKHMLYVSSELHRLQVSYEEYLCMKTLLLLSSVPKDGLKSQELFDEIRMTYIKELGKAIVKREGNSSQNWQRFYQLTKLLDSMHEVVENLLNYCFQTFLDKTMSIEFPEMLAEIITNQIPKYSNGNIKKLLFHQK
Sequence of Ubiquitin carboxyl-terminal hydrolase 1 (Homo sapiens) (O94782 whole entry, looked up): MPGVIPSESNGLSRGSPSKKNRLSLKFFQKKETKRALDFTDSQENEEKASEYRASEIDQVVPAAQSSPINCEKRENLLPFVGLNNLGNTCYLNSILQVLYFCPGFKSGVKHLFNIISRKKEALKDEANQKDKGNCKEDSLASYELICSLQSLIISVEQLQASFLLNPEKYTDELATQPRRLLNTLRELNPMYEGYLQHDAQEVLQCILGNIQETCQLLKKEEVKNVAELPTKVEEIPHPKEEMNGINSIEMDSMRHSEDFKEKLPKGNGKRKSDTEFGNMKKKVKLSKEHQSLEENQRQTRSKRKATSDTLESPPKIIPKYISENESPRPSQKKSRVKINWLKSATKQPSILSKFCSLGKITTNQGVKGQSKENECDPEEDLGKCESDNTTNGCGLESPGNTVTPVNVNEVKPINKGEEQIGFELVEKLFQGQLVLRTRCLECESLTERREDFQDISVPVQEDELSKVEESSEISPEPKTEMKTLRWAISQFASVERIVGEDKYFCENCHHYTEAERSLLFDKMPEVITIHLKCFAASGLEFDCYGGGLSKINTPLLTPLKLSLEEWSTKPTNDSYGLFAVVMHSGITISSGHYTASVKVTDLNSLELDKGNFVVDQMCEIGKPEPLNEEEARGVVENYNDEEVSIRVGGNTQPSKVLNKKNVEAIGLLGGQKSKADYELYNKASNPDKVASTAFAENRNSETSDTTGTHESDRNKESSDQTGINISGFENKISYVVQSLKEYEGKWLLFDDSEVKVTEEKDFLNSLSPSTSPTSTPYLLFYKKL

For `C[C@@H]1O[C@H](O[C@@H]2[C@H](C)O[C@H](O[C@@H]3[C@H](C)O[C@H](O[C@H]4CC[C@]5(C)[C@@H](CC[C@@H]6[C@H]5C[C@@H](O)[C@]5(C)[C@@H](C7=CC(=O)OC7)CC[C@]65O)C4)C[C@@H]3O)C[C@@H]2O)C[C@H](O)[C@@H]1O`, in experiment [1], the Potency is > 20.6 µM (inactive). Moreover, the Potency result in experiment [2] and in experiment [5] was “inactive” each time. The molecule was classed as inactive in experiment [3]. Moreover, the activity change, negative = inhibition in [4] (at 25.7 µM (top of the series)) is 0.916% (inactive). The results for the max response in experiment [4] (setting [9]) and in experiment [4] (setting [10]) were 2.04% and 1.22%, respectively.
On to `Cc1cc2ccc(=O)oc2cc1OC[C@@H](O)C(C)(C)O`, for which the Potency in experiment [1] was > 46 µM (inactive). For the same molecule, the Potency entry in experiment [2] is “inactive”. Besides, the activity change, negative = inhibition in experiment [4] (at 57.5 µM (top of the series)) is 5.47% (inactive). In addition, the results for the max response in experiment [4] (setting [9]) and in [4] (setting [10]) were 13% and 21.2%, respectively.
Consider `CC/C=C\C[C@H]1C(=O)CC[C@@H]1CC(=O)O`, for which the Potency in [1] is > 46 µM (inactive). In addition, the Potency entry in [2] is “inactive”. For the same molecule, the molecule was called inactive in [3]. Also, the activity change, negative = inhibition in experiment [4] (at 57.5 µM (top of the series)) was -2.79% (inactive). Further, the max response in experiment [4] (setting [9]) was -8.93%; in experiment [4] (setting [10]) it was -11.5%.
For `C[C@@H](C(=O)O)c1ccc(N2Cc3ccccc3C2=O)cc1`, the Potency in [1] is > 20.6 µM (inactive). For the same molecule, the Potency entry in experiment [2] and in experiment [5] was “inactive” throughout. The activity change, negative = inhibition in [4] (at 25.7 µM (top of the series)) is -0.476% (inactive). Also, the max response in experiment [4] (setting [9]) is -8.47%; in experiment [4] (setting [10]), -10.4%.
`C=Cc1c(C)c2cc3nc(cc4[nH]c(cc5nc(cc1[nH]2)C(C)=C5CCC(=O)O)c(CCC(=O)OC)c4C)[C@@]1(C)C3=CC=C(C(=O)OC)[C@H]1C(=O)OC` (tested in a mixture with another compound): the Potency in [1] was > 20.6 µM (inactive); in [2] it was 0.316 µM [activator] (active); in experiment [8] (parasite line A), 10 µM (active); in experiment [8] (parasite line B), 5.62 µM (active); in the experiment with AS120, 5.62 µM (active); with C2A it was 14.1 µM (active). For the same molecule, the Potency in the experiment on CP191 was 11.2 µM (active); in the experiment on CP217 it was 10 µM (active); with ECU, 3.98 µM (active); with N140, 7.08 µM (active); in the experiment with PC15 it was 5.01 µM (active); in the experiment on PC49 it was 5.01 µM (active). Further, the Potency in the experiment on TAB165 is 6.31 µM (active). The molecule was classed as inactive in experiment [3] and in experiment [6]. Moreover, the activity change, negative = inhibition in experiment [4] (at 25.7 µM (top of the series)) is 1.23% (inactive). Moreover, the max response in [4] (setting [9]) came to 3.74%; in experiment [4] (setting [10]) it was 2.29%. The Potency entry (in experiment [7]; in the experiment with CP305; with CP329) was “inactive” each time.
On to `C/C1=C2N=C(/C=C3N=C(/C(C)=C4\[N-]C(C)(C5N=C1C(C)(CCC(=O)NCC(C)OP(=O)([O-])O[C@H]1C(O)C(n6cnc7cc(C)c(C)cc76)O[C@@H]1CO)C5CC(N)=O)C(C)(CC(N)=O)C4CCC(N)=O)C(C)(CC(N)=O)C\3CCC(N)=O)C(C)(C)C/2CCC(N)=O.[CH2-]C1OC(n2cnc3c(N)ncnc32)C(O)C1O.[Co]` (some centres undefined), for which, in [4] (at 57.5 µM (top of the series)), the activity change, negative = inhibition was 3.3% (inactive). Moreover, the values for the max response in [4] (setting [9]) and in experiment [4] (setting [10]) were 22.1% and 29.7%, respectively. For the same molecule, the call in experiment [6] was inactive. Also, the Potency result (in [7]; in the experiment with AS120; with C2A; with CP191; in the experiment on CP217; in the experiment with CP305) was “inactive” in each case. For the same molecule, the Potency entry in the experiment on CP329, in the experiment with ECU, with FAB9, with N140, in the experiment with PC15 and with PC49 was “inactive” throughout. In addition, the Potency entry in the experiment on TAB165 was “inactive”. In addition, the activity, negative = inhibition in experiment [8] (parasite line A) is 4.62% (inactive); in [8] (parasite line B), 4.58% (inactive).
For the molecule `CC1C2CCC3C4CC=C5CC(N(C)C)CC[C@@]5(C)C4CC[C@@]32CN1C` (some centres undefined), the activity change, negative = inhibition in experiment [4] (at 57.5 µM (top of the series)) is 6.04% (inactive). Also, the max response worked out at 14% in [4] (setting [9]) and 22.7% in experiment [4] (setting [10]). The call in experiment [6] was inactive. Also, the Potency result (in [5]; in [7]; with AS120; in the experiment with C2A; with CP191; in the experiment with CP217) was “inactive” each time. Further, the Potency entry in the experiment on CP305, in the experiment on CP329, with ECU, with FAB9, in the experiment with N140 and in the experiment with PC15 was “inactive” in each case. For the same molecule, the Potency entry in the experiment on PC49 and with TAB165 was “inactive” throughout. Further, the activity, negative = inhibition in experiment [8] (parasite line A) was 2.63% (inactive); in [8] (parasite line B), 0.451% (inactive).
